SMILES strings stand for the structures. Where “and” joins values, the source holds several entries; their conditions need not be identical. Equal entries are not always repeated. Results filed as inconclusive are left out. Calls of active or inactive are those of the source. Calls follow the shape of the dose curve; as a rule, active = well fitted inhibition curve with a large enough effect; inconclusive = small, poorly fitted or top-dose-only effect; inactive = no such curve, though single readings can be large or run the other way. Residues, ends and D or L forms follow the SMILES beside them. *: point of attachment. Cbz = O=C(OCc1ccccc1)*
% is scaled to controls: 0 for no effect and ±100 for the full control effect; potency is read from the fitted curve at half-maximal effect.

A short description of this assay: Primary qHTS for inhibitors of nuclear receptor binding SET domain protein 2 (NSD2) in an RCH-ACV wild type WT cells (2C) (AID 1645877). Also: nearly all actives have a fitted effect of over 70% in size. Conditions: RCH-ACV (leukaemia line) NSD2 WT (2C) viability, CellTiter-Glo, 72 h; series mostly up to 44.9 µM; activity change, negative = cell killing: at the top concentration.
Take `CCCCCCCN(CC)CCCC(O)c1ccc(NS(C)(=O)=O)cc1` (stereo not drawn): the “activity change, negative = cell killing” value is -1.02% (inactive).

`CC(=O)NC(CS)C(=O)O` (stereo not drawn): the “activity change, negative = cell killing” value was 6.64% (inactive).

`COc1ccc(C=Cc2cc(OC)c(OC)c(OC)c2)cc1NC(=O)[C@H](N)CO`: the Potency was 0.118 µM (active). Regarding `Cc1ccc(O)c(C(CCN(C(C)C)C(C)C)c2ccccc2)c1` (stereo not drawn), the call was inactive. `CC(C)[C@H](CO)Nc1nc(Nc2cccc(Cl)c2)c2ncn(C(C)C)c2n1`: the Potency is 9.34 µM (active). On to `C[C@H](CCC(=O)O)[C@H]1CCC2C3C[C@H](O)[C@@H]4C[C@H](O)CC[C@]4(C)C3CC[C@@]21C` (stereo partly drawn), for which the “activity change, negative = cell killing” value was 9.47% (inactive). With `COc1cc2c(cc1OC)[C@@H]1C(=O)c3ccc4c(c3O[C@@H]1CO2)C=CC(C)(C)O4`, the Potency is 18.4 µM (active) and 5.9 µM (active).

`CC(C)C[C@H](NC(=O)CNC(=O)c1cc(Cl)ccc1Cl)B1OC(=O)CC(CC(=O)O)(C(=O)O)O1` (stereo partly drawn): the Potency was 0.118 µM (active).

Regarding `O=C1NCCc2[nH]c(-c3ccncc3)cc21`, the Potency was 1.32 µM (active).

Take `NC(=O)Nc1cc(-c2ccc(CN3CCOCC3)cc2)sc1C(N)=O`: the Potency is 0.372 µM (active). Take `CCCCOc1ccc(C(=O)Nc2ccc(F)cc2F)cc1`: the “activity change, negative = cell killing” value is 4.89% (inactive). For the compound `CC(=O)O[C@H]1C[C@@H]2CC[C@H]3[C@H]4C[C@H]([N+]5(C)CCCCC5)[C@@H](OC(C)=O)[C@@]4(C)CC[C@@H]3[C@@]2(C)C[C@H]1[N+]1(C)CCCCC1`, the call was inactive. Consider `CC(=O)SCC(Cc1ccccc1)C(=O)NCC(=O)OCc1ccccc1` (stereo not drawn), for which the “activity change, negative = cell killing” value was -15.1% (inactive). Take `Oc1ccc([C@@H]2Oc3ccc(O)cc3[C@@H]3CCC[C@@H]32)cc1`: the Potency was 5.9 µM (active). Same read-out and setting: the same measure for `c1cncc(CN2CCC(n3ncc4c(N5CCOCC5)nc(-c5ccc6[nH]ccc6c5)nc43)CC2)c1`: 1.15 µM (active) and 1.05 µM (active); for `O=C(Nc1nnc(-c2ccco2)o1)c1cc(-c2ccccc2)nc2ccccc12`: 13.2 µM (active). Regarding `CC(C(C)N1CC(=O)NC(=O)C1)N1CC(=O)NC(=O)C1` (stereo not drawn), the Potency was 3.32 µM (active).

On to `COc1ccc(S(=O)(=O)Nc2cccnc2Nc2ccc(O)cc2)cc1`, for which the Potency is 9.34 µM (active). The same measure, in the same setting: the same measure for `O=C(O)c1ccc(Nc2ncc3c(n2)-c2ccc(Cl)cc2C(c2c(F)cccc2F)=NC3)cc1`: 325 nM (active) and 372 nM (active); for `Cc1cncc2cccc(S(=O)(=O)N3CCCN(C(=O)CN)C[C@@H]3C)c12`: 1.45 µM (active). As to `c1coc(CNc2ncnc3nc[nH]c23)c1`, the “activity change, negative = cell killing” value is -16% (inactive). Regarding `O=C(NC1CC1)c1cccc(-c2ccc3c(NC(=O)C4CC4)n[nH]c3c2)c1`, the Potency is 5.25 µM (active). Take `Cc1cnc(Nc2ccc(N3CCN(C)CC3)cc2)nc1Nc1cccc(S(=O)(=O)NC(C)(C)C)c1`: the Potency is 1.86 µM (active).

Turning to `CCOC(=O)[C@@H](N)Cc1ccc(-c2cc(O[C@H](c3ccc(Cl)cc3-n3ccc(C)n3)C(F)(F)F)nc(N)n2)cc1`, the Potency was 23.5 µM (active). Same read-out and setting: to `Nc1nc(N)c2nc(-c3cccc(O)c3)c(-c3cccc(O)c3)nc2n1` belongs 13 µM (active) and 16.6 µM (active); to `CCCNS(=O)(=O)Nc1ncnc(OCCOc2ncc(Br)cn2)c1-c1ccc(Br)cc1`, 16.6 µM (active). Regarding `Cn1cc(C[C@@H](N)C(=O)O)c2ccccc21`, the outcome was “inactive [at 9.23 µM]”. As for `CCN(CC)CCCCNc1ncc2c(n1)N(C)C(=O)N(c1c(Cl)c(OC)cc(OC)c1Cl)C2`, the Potency is 13.2 µM (active). On the same count and under the same terms, the same measure for `CC(C)C[C@@H](C=O)NC(=O)[C@H](CC(C)C)NC(=O)[C@H](CC(C)C)NC(=O)OCc1ccccc1` (Cbz-Leu-Leu-Leu-aldehyde): 0.934 µM (active). Same read-out and setting: the same measure for `NC(=NCCCCCCN=C(N)N=C(N)Nc1ccc(Cl)cc1)N=C(N)Nc1ccc(Cl)cc1`: 5.25 µM (active). Consider `CC(Oc1ccc(O)cc1)(P(=O)(O)O)P(=O)(O)O`, for which the “activity change, negative = cell killing” value was -3.64% (inactive). The same measure, in the same setting: to `Cn1cnc(=N)c2[nH]cnc21` belongs 4.17% [at 91.9 µM] (inactive). Regarding `O=C(O)CCCCCC(=O)NN=C1CCCC1`, the compound was called inactive.

Source of the values: PubChem BioAssay (NCATS).
